# Measured values: the supplement of paper PMC8728848
# The sample as a whole holds a higher share of the strongest signals than the screen did.
# Experiments:
# Test in all cases: glycan array binding signal (z-score within array); higher = stronger binding
# Conditions in all cases: glycan notation: IUPAC condensed, linker removed
# Fuc(a1-2)Gal = target: Fuc(a1-2)Gal
# In short: (§1)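 Glycan array data came from 3228 arrays in the Consortium for Functional Glycomics database, and only arrays with an available protein sequence were kept. Glycan names were put into IUPAC-condensed notation, and columns mapping to the same glycan were averaged. The binding signal is a within-array Z-score, averaged across arrays of one protein sequence run at different concentrations or buffers and across linkers. A negative Z-score can be read as non-binding.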
# [1] = target: Fuc(a1-2)Gal(b1-3)GlcNAc(b1-2)Man(a1-3)[Fuc(a1-2)Gal(b1-3)GlcNAc(b1-2)Man(a1-6)]Man(b1-4)GlcNAc(b1-4)GlcNAc
# In short: as §1
# [2] = target: Fuc(a1-2)Gal(b1-3)GlcNAc(b1-3)[Gal(b1-4)GlcNAc(b1-6)]Gal(b1-4)Glc
# In short: as §1
# [3] = target: Fuc(a1-2)Gal(b1-3)[Fuc(a1-4)]GlcNAc(b1-3)[Gal(b1-4)GlcNAc(b1-6)]Gal(b1-4)Glc
# In short: as §1
# [4] = target: Fuc(a1-2)Gal(b1-4)GlcNAc(b1-2)Man(a1-3)[Fuc(a1-2)Gal(b1-4)GlcNAc(b1-2)Man(a1-6)]Man(b1-4)GlcNAc(b1-4)[Fuc(a1-6)]GlcNAc
# In short: as §1
# [5] = target: Fuc(a1-2)Gal(b1-4)GlcNAc(b1-2)[Fuc(a1-2)Gal(b1-4)GlcNAc(b1-4)]Man(a1-3)[Fuc(a1-2)Gal(b1-4)GlcNAc(b1-2)Man(a1-6)]Man(b1-4)GlcNAc(b1-4)GlcNAc
# In short: as §1
# [6] = target: Fuc(a1-2)Gal(b1-4)[Fuc(a1-3)]GlcNAc(b1-2)[Fuc(a1-2)Gal(b1-4)[Fuc(a1-3)]GlcNAc(b1-4)]Man(a1-3)[Fuc(a1-2)Gal(b1-4)[Fuc(a1-3)]GlcNAc(b1-2)Man(a1-6)]Man(b1-4)GlcNAc(b1-4)GlcNAc
# In short: as §1
# Fuc(a1-2)Gal6S(b1-4)Glc = target: Fuc(a1-2)Gal6S(b1-4)Glc
# In short: as §1
# [7] = target: Fuc(a1-2)Gal6S(b1-4)Glc6S
# In short: as §1
# [8] = target: Gal(a1-3)Gal(b1-3)[Fuc(a1-4)]GlcNAc(b1-2)Man(a1-3)[Gal(a1-3)Gal(b1-3)[Fuc(a1-4)]GlcNAc(b1-2)Man(a1-6)]Man(b1-4)GlcNAc(b1-4)GlcNAc
# In short: as §1
# [9] = target: Gal(a1-3)Gal(b1-4)GlcNAc(b1-6)GalNAc
# In short: as §1
# Gal(a1-4)Gal(b1-4)GlcNAc = target: Gal(a1-4)Gal(b1-4)GlcNAc
# In short: as §1
# Gal(a1-6)Glc = target: Gal(a1-6)Glc
# In short: as §1
# [10] = target: Gal(b1-3)GalNAc(b1-3)Gal(a1-4)Gal(b1-4)Glc
# In short: as §1
# [11] = target: Gal(b1-3)GlcNAc(b1-3)Gal(b1-3)GlcNAc
# In short: as §1
# [12] = target: Gal(b1-3)GlcNAc(b1-3)Gal(b1-4)[Fuc(a1-3)]GlcNAc
# In short: as §1
# [13] = target: Gal(b1-3)GlcNAc(b1-3)Gal(b1-4)[Fuc(a1-3)]GlcNAc(b1-6)[Gal(b1-3)GlcNAc(b1-3)]Gal(b1-4)Glc
# In short: as §1
# Gal(b1-4)Gal = target: Gal(b1-4)Gal
# In short: as §1
# [14] = target: Gal(b1-4)GlcNAc(b1-2)[Gal(b1-4)GlcNAc(b1-4)]Man(a1-3)[Gal(b1-4)GlcNAc(b1-2)Man(a1-6)]Man(b1-4)GlcNAc(b1-4)GlcNAc
# In short: as §1
# [15] = target: Gal(b1-4)GlcNAc(b1-3)Gal(b1-3)GlcNAc
# In short: as §1
# [16] = target: Gal(b1-4)GlcNAc(b1-3)Gal(b1-4)GlcNAc(b1-3)Gal(b1-4)GlcNAc(b1-2)[Gal(b1-4)GlcNAc(b1-3)Gal(b1-4)GlcNAc(b1-3)Gal(b1-4)GlcNAc(b1-6)]Man(a1-6)[Gal(b1-4)GlcNAc(b1-3)Gal(b1-4)GlcNAc(b1-3)Gal(b1-4)GlcNAc(b1-2)Man(a1-3)]Man(b1-4)GlcNAc(b1-4)[Fuc(a1-6)]GlcNAc
# In short: as §1
# [17] = target: Gal(b1-4)GlcNAc(b1-3)Gal(b1-4)GlcNAc(b1-3)Gal(b1-4)GlcNAc(b1-3)Gal(b1-4)GlcNAc(b1-3)Gal(b1-4)GlcNAc(b1-2)[Gal(b1-4)GlcNAc(b1-3)Gal(b1-4)GlcNAc(b1-3)Gal(b1-4)GlcNAc(b1-3)Gal(b1-4)GlcNAc(b1-3)Gal(b1-4)GlcNAc(b1-6)]Man(a1-6)[Gal(b1-4)GlcNAc(b1-3)Gal(b1-4)GlcNAc(b1-3)Gal(b1-4)GlcNAc(b1-3)Gal(b1-4)GlcNAc(b1-3)Gal(b1-4)GlcNAc(b1-2)Man(a1-3)]Man(b1-4)GlcNAc(b1-4)[Fuc(a1-6)]GlcNAc
# In short: as §1
# [18] = target: Gal(b1-4)GlcNAc(b1-3)Gal(b1-4)GlcNAc(b1-6)[Gal(b1-3)]GalNAc
# In short: as §1
# [19] = target: Gal(b1-4)GlcNAc(b1-3)Gal(b1-4)[Fuc(a1-3)]GlcNAc(b1-3)Gal(b1-4)[Fuc(a1-3)]GlcNAc
# In short: as §1
# [20] = target: Gal3S(b1-4)[Fuc(a1-3)]GlcNAc6S
# In short: as §1
# Gal3S4S(b1-4)GlcNAc = target: Gal3S4S(b1-4)GlcNAc
# In short: as §1
# Gal4S(b1-4)GlcNAc = target: Gal4S(b1-4)GlcNAc
# In short: as §1
# [21] = target: GalNAc(b1-3)Gal(a1-4)Gal(b1-4)GlcNAc
# In short: as §1
# [22] = target: GalNAc3S(b1-4)[Fuc(a1-3)]GlcNAc
# In short: as §1
# GalNAc4S6S(b1-4)GlcNAc = target: GalNAc4S6S(b1-4)GlcNAc
# In short: as §1
binder,measurement,setting,value
GS7807E-bfa-538-23-538 (Bacteroides fragilis) (protein) TDSFESFNTNEAGFDNDSKKQDFNYYGIPLGIIQQGIYFNYDWGSGKNWPFQTMQNLGADLFSGYVHDFNPFNEGKNNSTYYMMDGWNGSTWDNTYGYIMPEVQKSETINEKDNIGFFGITKILKVELMHRLSDLYGPIVYTQFGSKTGSTPDTQQEAYKAFFNDLDTGIAKIREYQKANPDIESFAKFDILMPQGKRTFSEWIRFANSLRLRLAVRIAMADSKLAVAEAQKALTDEEGLLEGNDEVVAVSTSSGYTNPFGEINKAWGEVFMNANMESLLVGYEDPRMEKYFDKATGSDATSLIDYKGTYKGIRQGTGFSHKNYNGHSKSTITQQTDAVLMTPAEVWFLRAEAALRGWSSESVKDCYEKGVKASFAQWGAAGAEAYLESDRKPSDYVDAFKAANNVKAVNTLTPKWDDAAGNEDKLGRIITQKWLAMFPEGGEAWAEQRRTGYPRLFPVLVNQSEGTVDTNLGPRRLNFFVGIKTTNPEQYTQLVNALGGIDNCGTRLWWDTGRNF,glycan array binding signal (z-score),Fuc(a1-2)Gal,-0.69
same,glycan array binding signal (z-score),[1],3.42
same,glycan array binding signal (z-score),[2],1.03
same,glycan array binding signal (z-score),[3],-0.553
same,glycan array binding signal (z-score),[4],-0.382
same,glycan array binding signal (z-score),[5],0.002
same,glycan array binding signal (z-score),[6],0.988
same,glycan array binding signal (z-score),Fuc(a1-2)Gal6S(b1-4)Glc,-0.644
same,glycan array binding signal (z-score),[7],-0.639
same,glycan array binding signal (z-score),[8],10.5
same,glycan array binding signal (z-score),[9],0.296
same,glycan array binding signal (z-score),Gal(a1-4)Gal(b1-4)GlcNAc,0.333
same,glycan array binding signal (z-score),Gal(a1-6)Glc,-0.29
same,glycan array binding signal (z-score),[10],0.143
same,glycan array binding signal (z-score),[11],0.812
same,glycan array binding signal (z-score),[12],-0.465
same,glycan array binding signal (z-score),[13],-0.627
same,glycan array binding signal (z-score),Gal(b1-4)Gal,-0.624
same,glycan array binding signal (z-score),[14],3.32
same,glycan array binding signal (z-score),[15],-0.306
same,glycan array binding signal (z-score),[16],4.56
same,glycan array binding signal (z-score),[17],0.867
same,glycan array binding signal (z-score),[18],4.07
same,glycan array binding signal (z-score),[19],0.531
same,glycan array binding signal (z-score),[20],-0.155
same,glycan array binding signal (z-score),Gal3S4S(b1-4)GlcNAc,-0.693
same,glycan array binding signal (z-score),Gal4S(b1-4)GlcNAc,-0.708
same,glycan array binding signal (z-score),[21],-0.246
same,glycan array binding signal (z-score),[22],3.75
same,glycan array binding signal (z-score),GalNAc4S6S(b1-4)GlcNAc,-0.65
